Screening results (PubChem BioAssay)
PfHsp90 set2 = growth inhibition of PfHsp90-expressing yeast, primary screen, antimalarial PfHsp90 inhibitor project, S. cerevisiae, BacTiter-Glo luminescence, single point, set 2. inhibition, % at 9.4 µM. AID 504621, 2011. BacTiter-Glo ATP, 48 h; yeast lacking PDR1 and PDR3 efflux regulators. hit rate 0.32% among 310,000;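 active means every replicate shows inhibition above about 80%, whatever the replicate mean, limit read from the data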;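 further: 0% = DMSO neutral controls and 100% = 20 µM radicicol positive controls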
tim23-1 inh = growth inhibitors of tim23-1 mutant yeast, primary screen, luminescence, uHTS; inhibition, % at 20 µM; S. cerevisiae tim23-1 growth, BacTiter-Glo luminescence, 24 h; AID 463212, 2010; hit rate 1.3% among 330,000;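 active means growth inhibition of the mutant yeast at or above 50%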;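 further: temperature-sensitive mutant grown at 25 °C; plate controls were DMSO-treated mutant yeast for no effect and medium wells lacking yeast for full effect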
SKKanGAS inh = S. pyogenes SKKanGAS growth inhibitors in kanamycin, primary screen, streptokinase expression inhibitor project, SKKanGAS strain, BacTiter-Glo luminescence; AID 1662, 2009; hit rate 1.3% among 300,000; inhibition, % at 7.5 µM; 6 h;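 active means mean replicate score, as percent of positive control median, at least 50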;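 further: strain carries kanamycin resistance gene driven by streptokinase promoter and grows in 40 µg/ml kanamycin; loss of luminescence reflects streptokinase promoter inhibition or plain growth inhibition; 0% = median of DMSO wells and 100% = positive control at its reference dose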
tim10-1 inh = growth inhibitors of tim10-1 mutant yeast, primary screen, luminescence, uHTS | S. cerevisiae tim10-1 ts strain growth, BacTiter-Glo, 24 h | inhibition, % at 20 µM | hit rate 2.2% among 330,000 | AID 463190, 2010;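 active means inhibition of at least 40%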;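 further: mutant grown at 25 °C; 0% = DMSO wells with yeast and 100% = wells holding no yeast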
NALP3 yeast inh = NALP3 inflammasome inhibitors in reconstituted yeast, primary screen, luminescence, uHTS; Yeast reconstituted NLRP3/ASC/caspase-1, beta-gal luminescence, 24 h; inhibition, % at 10 µM; hit rate 0.39% among 330,000;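 active means inhibition of 50% or more; inactive means inhibition below 50%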;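 further: plate controls were induced DMSO wells for no effect and uninduced yeast grown without galactose for full effect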
TIM10 inh = growth inhibitors of isogenic TIM10 control yeast, primary screen, counter-screen for tim10-1 yeast inhibitor project, luminescence, uHTS; S. cerevisiae TIM10 strain growth, BacTiter-Glo luminescence, 24 h; inhibition, % at 10 µM; hit rate 1.4% among 330,000; AID 463195, 2010;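 active means inhibition of 40% or more at the single tested concentration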;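 further: wild-type TIM10 isogenic control strain grown at permissive 25 °C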
tim10-1 confirm = growth inhibitors of tim10-1 mutant yeast, confirmation, single concentration, luminescence, S. cerevisiae; inhibition, % at 20 µM; hit rate 56% among 7,400; S. cerevisiae tim10-1 ts strain growth, BacTiter-Glo, 24 h; shares compounds with tim10-1 inh; AID 463213, 2010;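 active means inhibition of yeast growth at or above a set limit in either of two repeat tests at 20 µM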;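 further: tim10-1 mutant grown at permissive 25 °C to find synthetic lethal compounds; 0% = DMSO yeast wells and 100% = medium wells without yeast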
An asterisk follows results filed as active; nt = no result shown. This is a sample that favours compounds with a hit; in the whole collection about 4.5% have one here.

SMILES | PfHsp90 set2 | tim23-1 inh | SKKanGAS inh | tim10-1 inh | NALP3 yeast inh | TIM10 inh | tim10-1 confirm
COc1cnc(-c2ccccn2)nc1Sc1ccccc1 | -43 | 48 | 91* | 41* | 23 | 13 | 43*
CCCCNc1ncnc2c1cnn2Cc1ccc(Cl)cc1 | 10 | 23 | -3 | 40* | 37 | 9 | 11
CC(=O)c1ccc(S(=O)(=O)N(CC(=O)NC2CC2)Cc2ccc(F)cc2)cc1 | -14 | 0 | nt | 4 | 10 | 3 | nt
CCOc1cc(/C=N/NC(=O)Cc2ccc(C(F)(F)F)cc2[N+](=O)[O-])c(Br)cc1OC | nt | -12 | 4 | 0 | 27 | 0 | nt
O=C(CC1CS(=O)(=O)CC1CC(=O)Oc1ccccc1F)Oc1ccccc1F (centres undefined) | -9 | 34 | 2 | 44* | 4 | 15 | 22
Cc1ccccc1NC(=S)NCc1ccc2c(c1)cc(C)n2C | -2 | 31 | 7 | 43* | 31 | 25 | 24
C=C1CCC[C@]2(C)C[C@H]3OC(=O)C(CN4CCOCC4)[C@H]3C[C@@H]12 (some centres undefined) | -16 | 36 | -3 | 51* | -16 | 24 | 46*
O=C(CCC(=O)N1CCOCC1)NCCc1ccccc1 | 0 | -7 | nt | -1 | 3 | 7 | nt
CC1(C)CC(=O)C(C=NCCN2CCN(CC(=O)Nc3ccc(Cl)cc3)CC2)=C(O)C1 | -60 | 16 | 0 | 3 | 46 | 10 | nt
CCC(=O)N1CCc2cc(Br)cc(S(=O)(=O)N3CCC(C(=O)NC(C)C)CC3)c21 | 1 | -2 | 5 | 5 | 1 | 9 | nt
CCNC(=S)NNC(=O)c1cc(-c2cc(C)ccc2C)nc2ccccc12 | 1 | 33 | 7 | 45* | 6 | 30 | 41*
Cc1cccc(N2CCN(C(=O)c3cccc(N4CCCC4=O)c3)C(C)C2)c1 (centres undefined) | -104 | 11 | 0 | 4 | -3 | 7 | nt
Nc1cc(-c2cccc(Br)c2)nn1Cc1ccccc1 | -4 | 34 | -13 | 46* | 20 | 18 | 18
CC1=CC(C)(C)Nc2ccc(OC(=O)c3cccnc3)cc21 | 11 | 33 | 7 | 40* | 8 | 13 | 25
COc1ccc(-c2nnc(COc3ccc4ccccc4c3)o2)cc1OC | -36 | -3 | -10 | 43* | 22 | 6 | 12
COc1ccc(Cl)cc1NC(=O)C1CCCN(c2ncnc3c2nc2n3CCCCC2)C1 (centres undefined) | 30 | 36 | 14 | 56* | 11 | 24 | 23
Cc1nn(Cc2ccc(C(=O)NN)cc2)c(C)c1Cl | -1 | 36 | 5 | 19 | 9 | 1 | nt
Cc1ccc(-c2nn3c(C)nnc3c3ccccc23)cc1S(=O)(=O)N1CCN(CCO)CC1 | 3 | 16 | -4 | 44* | 23 | 6 | 7
Cc1cc2nc(-c3ccc4c(c3)CCC4)ccn2n1 | -15 | 19 | 7 | 41* | 17 | -23 | 20
CCCN(CC(=O)Nc1ccccc1C)C(=O)c1cccc(S(=O)(=O)N2CCN(c3ccccc3)CC2)c1 | nt | 16 | 1 | -2 | 5 | 12 | nt
CCN(C(=O)CCNC(=O)Cn1cnc2ccccc2c1=O)c1ccccc1F | -1 | 22 | -1 | 11 | -5 | -2 | nt
COc1ccc(/C=C/C(=O)C2CC2)cc1Cn1nc(C)c([N+](=O)[O-])c1C | 3 | 25 | -6 | 47* | 21 | 24 | 37*
CSc1ncccc1-c1nc2ccccc2[nH]1 | 7 | 29 | 3 | 26 | 31 | 23 | nt
O=C(CSc1nnc(CCc2ccccc2)n1-c1ccc(Cl)cc1)NCc1ccccc1 | 3 | 1 | 6 | 43* | 14 | 16 | 12
COc1ccc(CN(C)S(=O)(=O)c2nnc(NC(=O)c3cccc(OC)c3)s2)cc1 | -25 | 17 | 41 | 21 | -7 | 9 | nt
SMILES | PfHsp90 set2 | tim23-1 inh | SKKanGAS inh | tim10-1 inh | NALP3 yeast inh | TIM10 inh | tim10-1 confirm
CCCCn1c(N)c(N(C(=O)CSc2nnnn2-c2ccccc2)C2CCCC2)c(=O)[nH]c1=O | -22 | -2 | nt | 1 | 26 | -1 | nt
O=C(Cc1ccc2c(c1)OCCO2)c1c(O)cc(O)cc1O | 16 | 28 | 17 | 22 | -6 | 14 | nt
Cc1ccnc(NC(=O)C2CCCN(c3ncnc4c3nc3n4CCCCC3)C2)c1 (centres undefined) | -8 | 33 | 10 | 45* | 6 | 22 | 17
CCOc1ccc(OCC)c(NC(=O)CN2CCN(c3cccc(C)c3)CC2)c1 | -10 | 25 | 5 | 46* | 13 | 24 | 29
CCn1c(=O)c(C(=O)NNC(=O)c2cccc(Cl)c2)c(O)c2ccccc21 | -11 | 11 | 103* | 46* | 16 | 4 | 51*
CC(C)CC(=O)NC(=S)NNC(=O)c1ccc([N+](=O)[O-])cc1 | 47 | -1 | 20 | -5 | 19 | -39 | nt
Cc1ccc(NC(=O)N2CCCC2C(=O)NCc2ccc(Cl)cc2)cc1 (centres undefined) | -3 | 14 | 8 | -4 | 8 | 0 | nt
O=C(Sc1ccc(Cl)cc1)c1cccc(Cn2cc(C(F)(F)F)ccc2=O)c1 | 2 | 37 | 9 | 26 | 6 | 28 | nt
Cc1ccc(NC(=O)c2cccs2)cc1S(=O)(=O)Nc1cccc(Cl)c1 | -1 | 49 | 42 | 36 | 11 | 30 | nt
Cc1cc(C)c(N2C(=O)C3C4CC(=O)C(c5ccccc54)C3C2=O)c(C)c1 (centres undefined) | 1 | 5 | -9 | 3 | 12 | 15 | nt
CC(C)(C)c1ccc(S(=O)(=O)N2CCN(c3ncccn3)CC2)cc1 | 15 | 18 | 0 | 16 | 22 | 15 | nt
CN(Cc1ccccc1)c1ncnc2ccc(Br)cc12 | -6 | 44 | 12 | 42* | 10 | 31 | 11
C=CCNc1nc(Nc2ccc([N+](=O)[O-])cc2)nc(N2CCCC2)n1 | -48 | 26 | 17 | 35 | 6 | 23 | nt
COc1ccc(CC(=O)Nc2nc(-c3ccccc3)c(C(C)=O)s2)cc1OC | -11 | 18 | -3 | 48* | 4 | 12 | 27
O=C(Nc1ncnc2sc3c(c12)CCCCC3)c1ccc(F)cc1 | nt | 23 | 17 | 45* | 15 | 26 | 32*
COc1ccc(C(=S)NCS(=O)(=O)c2ccc(C)cc2)cc1 | 2 | 32 | 5 | 40* | -1 | 15 | 19
Cc1ccc(NC2CCCCC2NS(=O)(=O)c2ccccc2)c(C)c1 (centres undefined) | 2 | 44 | 0 | 44* | 18 | 20 | 21
O=C(Cn1ccc2ccccc2c1=O)NCC(=O)N1CCN(c2ccc(F)cc2)CC1 | 7 | 9 | -3 | -1 | 1 | -29 | nt
COc1ccc2oc3ccccc3c(=O)c2c1 | -10 | 13 | 1 | 12 | 24 | 4 | nt
